According to the supplement of paper PMC6607015:
Where a name gives a salt, the structure may show the parent alone.

Experiments:
Conditions in all cases: compound concentration in added solution (µM; 5 µl added to 20 µl cells): 10; 18 h
[1] = test system: A431; assay: LBPA endosome anti-LBPA integrated intensity (sum per cell), Z-score; higher = more LBPA staining
Method in brief: (§1)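 Reported values are Z-scores from AcuityXpress normalisation of per-cell integrated LBPA or filipin staining. HeLa MZ or A431 cells (3,500/well in 20 µl) were seeded onto 5 µl of 10 µM compound solution in duplicate 384-well plates, incubated 18 h, fixed in 4% PFA, stained and imaged at 20×. MetaXpress segmentation measured the intensity over the whole cell or within LBPA endosomes.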

[2] = test system: HeLa MZ; assay: as above
Method in brief: as §1

[3] = test system: A431; assay: whole-cell filipin (free cholesterol) integrated intensity, Z-score; higher = more cholesterol staining
Method in brief: as §1

[4] = test system: HeLa MZ; assay: as above
Method in brief: as §1

[5] = test system: A431; assay: filipin (cholesterol) integrated intensity within LBPA endosomes, Z-score; higher = more cholesterol in LBPA endosomes
Method in brief: as §1

[6] = test system: HeLa MZ; assay: as above
Method in brief: as §1

Structure (SMILES) | LBPA endosome anti-LBPA integrated intensity (z-score) [1] | LBPA endosome anti-LBPA integrated intensity (z-score) [2] | whole-cell filipin (z-score) [3] | whole-cell filipin (z-score) [4] | filipin (z-score) [5] | filipin (z-score) [6]
O=C(O)Cc1cc(I)c(Oc2ccc(O)c(I)c2)c(I)c1 [Tiratricol, 3,3',5-triiodothyroacetic acid] | -0.369 | 0.145 | -0.472 | -0.883 | -0.548 | -0.66
COc1cc2nc(N3CCN(C(=O)C4CCCO4)CC3)nc(N)c2cc1OC (stereo not drawn) [Terazosin hydrochloride] | -0.178 | 0.906 | -0.323 | -0.357 | -0.379 | 0.00198
O=C(O)c1ccccc1OP(=O)(O)O [Fosfosal] | -0.256 | 0.942 | -0.159 | 0.251 | -0.274 | -0.0166
COc1ccc(CC(C)NCC(O)c2ccc(O)c(NC=O)c2)cc1 (stereo not drawn) [Formoterol fumarate] | -0.505 | -1.42 | 0.171 | -0.609 | -0.478 | -0.313
N#CC(c1ccc(Cl)cc1)c1c(Cl)cc(-n2ncc(=O)[nH]c2=O)cc1Cl (stereo not drawn) [Diclazuril] | -0.281 | 0.505 | 0.197 | 0.559 | -0.215 | -0.204
CCc1c(C)[nH]c2c1C(=O)C(CN1CCOCC1)CC2 (stereo not drawn) [Molindone hydrochloride] | -0.564 | -0.568 | -0.123 | -0.707 | -0.506 | -0.344
CN(C)CCC=C1c2ccccc2CCc2ccccc21 [Amitryptiline hydrochloride] | 2.23 | 1.04 | 1.41 | 0.0305 | 2.47 | 1.81
CC(=O)Oc1cc(C(C)C)c(OCCN(C)C)cc1C [Moxisylyte hydrochoride] | -0.364 | -0.0871 | -0.91 | -1.03 | -0.482 | -0.452
OCCN1CCN(CCCN2c3ccccc3Sc3ccc(C(F)(F)F)cc32)CC1 [Fluphenazine dihydrochloride] | 2.14 | 0.746 | -0.522 | 0.27 | 2.23 | 3.52
CC(C(=O)O)c1ccc(N2Cc3ccccc3C2=O)cc1 (stereo not drawn) [Indoprofen] | -0.353 | 0.541 | -0.0864 | 0.103 | -0.445 | -0.482
COc1ccc(C(=O)c2ccccc2O)c(O)c1 [Dioxybenzone] | -0.417 | 0.711 | -0.27 | 0.232 | -0.379 | -0.234
Cc1cc(=O)n(-c2ccccc2)n1C [Antipyrine] | -0.333 | -0.475 | -0.316 | -0.0627 | -0.425 | -0.342
CCCCOC(=O)c1ccc(N)cc1 [Butamben] | -0.33 | 0.449 | -0.437 | -0.221 | -0.356 | -0.552
CCN1CCN(C(=O)N[C@@H](C(=O)N[C@@H]2C(=O)N3[C@@H]2SC(C)(C)[C@@H]3C(=O)O)c2ccccc2)C(=O)C1=O [Piperacillin sodium salt] | -0.232 | -0.383 | -0.0934 | -0.425 | -0.285 | -0.478
CN(C)[C@@H]1C(O)=C(C(N)=O)C(=O)[C@@]2(O)C(O)=C3C(=O)c4c(O)ccc(Cl)c4[C@@H](O)[C@H]3C[C@@H]12 [Demeclocycline hydrochloride] | -0.567 | -1.25 | -0.566 | -1.1 | -0.465 | -0.672
CC(C)NCC(O)c1ccc(O)c(O)c1 (single isomer, unassigned; (+)) [(+)-Isoproterenol (+)-bitartrate salt] | -0.327 | 0.363 | -0.262 | -0.346 | -0.516 | -0.475
CC1CS(=O)(=O)CCN1/N=C/c1ccc([N+](=O)[O-])o1 (stereo not drawn) [Nifurtimox] | -0.541 | -0.54 | 0.0023 | -0.211 | -0.444 | -0.628
CCN(CC)CCOC(=O)C1(c2ccc([N+](=O)[O-])cc2)CCCC1 [Nitrocaramiphen hydrochloride] | -0.558 | 0.568 | -0.0743 | -0.278 | -0.346 | -0.0224
CN[C@@H]1[C@@H](O)[C@@H](O[C@@H]2[C@@H](O)[C@H](O[C@H]3OC(CN)=CC[C@H]3N)[C@@H](N)C[C@H]2N)OC[C@]1(C)O [Sisomicin sulfate] | -0.541 | -0.481 | -0.622 | -0.546 | -0.517 | -0.45
CCCCC1(COC(=O)CCC(=O)O)C(=O)N(c2ccccc2)N(c2ccccc2)C1=O [Suxibuzone] | -0.274 | 0.271 | -0.0127 | 0.34 | -0.358 | -0.384
c1ccc2c(c1)CCCc1cc(NCCN3CCOCC3)nnc1-2 | -0.68 | -0.691 | -0.665 | -0.162 | -0.491 | -0.0973
CN(C)CCCN1c2ccccc2Sc2ccc(Cl)cc21 [Chlorpromazine hydrochloride] | 3.29 | 1.39 | 0.659 | 0.0307 | 2.35 | 1.67
Cc1c(Cl)cccc1Nc1ccccc1C(=O)O [Tolfenamic acid] | -0.417 | -0.76 | -0.809 | -0.604 | -0.464 | -0.636
COc1ccccc1OCC(O)CO (stereo not drawn) [Guaifenesin] | -0.398 | -0.463 | -0.553 | -0.523 | -0.471 | -0.504
CN1CCCN(C(c2ccccc2)c2ccc(Cl)cc2)CC1 (stereo not drawn) [Homochlorcyclizine dihydrochloride] | 2.75 | 1.74 | 0.946 | -0.527 | 2.1 | 1.46
COc1ccc(-c2ccc(=N)n(CCCC(=O)O)n2)cc1 [Gabazine bromide] | -0.561 | -0.0518 | -0.811 | -0.576 | -0.574 | -0.549
CCCCc1oc2ccccc2c1C(=O)c1cc(I)c(OCCN(CC)CC)c(I)c1 [Amiodarone hydrochloride] | 1.78 | 0.0569 | 0.251 | 0.182 | 2.45 | 1.95
CC(=O)OCC(=O)[C@@]1(O)CC[C@H]2[C@@H]3CCC4=CC(=O)CC[C@]4(C)[C@H]3[C@@H](O)C[C@@]21C [Cortisol acetate] | -0.325 | -0.845 | -0.384 | -0.119 | -0.306 | -0.404
